# This is one part of a sample in which hits are shown more often than they occur.
# CtBP-E1A inh: CtBP/E1A binding inhibition. AlphaScreen GST-E1A/His-CtBP binding, 1536-well; active compounds read low. activity change, % (no concentration beside the values). 340,000 compounds, 0.49% hits. AID 651724
#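 Homogeneous bead-based format: GST-tagged E1A captured on glutathione donor beads, His-tagged CtBP on nickel acceptor beads; compounds precede bead addition by 2 h at 37 °C.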
# Six1-Eya2 blk: Six1/Eya2 interaction inhibition. Q15475+O00167. AlphaScreen GST-Six1/His-Eya2 binding, biochemical; active compounds read low. activity change, % (concentration not given with the values). 360,000 compounds, 0.56% hits
#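 Homogeneous AlphaScreen proximity assay pairing GST-Six1 with His-tagged Eya2 (added as 5X mix: 250 nM and 500 nM) in 50 mM Tris pH 8.0, 300 mM NaCl, 1 mM TCEP. Glutathione donor and nickel acceptor beads; 1 h, 37 °C, dark.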
# L3MBTL1 inh: L3MBTL1 (human) inhibition; Q9Y468; AlphaScreen L3MBTL1–H3K9me1 peptide binding; Potency, µM (doses to about 57.1 µM), without a hit: at the highest dose activity, negative = inhibition, hits mostly inhibitors; 230,000 compounds, 0.66% hits; AID 485360; active means well fitted inhibition curve with a large enough effect; inconclusive means small, poorly fitted or top-dose-only effect; inactive means no such curve, though single readings can be large or run the other way; further: potency means the concentration at half of the fitted maximal effect; nearly all actives have a fitted effect of over 60% in size
# Target sequence (Q9Y468 whole entry, looked up): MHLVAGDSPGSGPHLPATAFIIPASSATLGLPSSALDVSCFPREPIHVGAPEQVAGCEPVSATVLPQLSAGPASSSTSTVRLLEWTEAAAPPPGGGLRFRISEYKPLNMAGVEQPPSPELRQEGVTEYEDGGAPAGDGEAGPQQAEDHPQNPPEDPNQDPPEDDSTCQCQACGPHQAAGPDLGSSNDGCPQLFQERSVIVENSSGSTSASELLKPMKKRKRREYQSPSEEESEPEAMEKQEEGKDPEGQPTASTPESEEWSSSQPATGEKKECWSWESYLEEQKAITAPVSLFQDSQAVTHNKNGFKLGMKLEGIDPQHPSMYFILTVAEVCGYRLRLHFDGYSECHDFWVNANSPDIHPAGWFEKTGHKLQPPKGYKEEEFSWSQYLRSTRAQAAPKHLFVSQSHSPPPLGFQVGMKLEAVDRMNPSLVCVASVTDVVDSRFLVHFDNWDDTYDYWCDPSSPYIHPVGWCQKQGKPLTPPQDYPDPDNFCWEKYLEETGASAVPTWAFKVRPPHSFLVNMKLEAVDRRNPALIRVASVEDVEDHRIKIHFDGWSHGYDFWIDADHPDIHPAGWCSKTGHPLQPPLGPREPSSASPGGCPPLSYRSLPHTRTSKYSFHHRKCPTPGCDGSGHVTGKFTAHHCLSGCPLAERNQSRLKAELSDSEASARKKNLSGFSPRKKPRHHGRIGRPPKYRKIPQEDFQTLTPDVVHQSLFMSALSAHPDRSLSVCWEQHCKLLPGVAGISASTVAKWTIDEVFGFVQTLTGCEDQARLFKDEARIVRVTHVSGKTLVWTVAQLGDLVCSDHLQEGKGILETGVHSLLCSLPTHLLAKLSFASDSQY
#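 L3MBTL1 (50 nM) pre-complexed 30 min with biotinylated H3(1-15)K9me1 peptide (75 nM), then compounds added for 30 min at room temperature; AlphaScreen streptavidin donor/nickel chelate acceptor beads (10 ug/mL final) read after 30 min dark incubation.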
# JMJD2E inh: JMJD2E (human) inhibition. Potency, µM (titrated, usually from 57.1 µM), for inactives: at the highest dose activity change, negative = inhibition, hits mostly inhibitors. JMJD2E catalytic domain, FDH-coupled NADH fluorescence (FDH is formaldehyde dehydrogenase). 230,000 compounds, 1.6% hits. B2RXH2; active means well fitted inhibition curve with a large enough effect, not every such curve was filed as active; inconclusive means small, poorly fitted or top-dose-only effect, or another doubt; inactive means no such curve, though single readings can be large or run the other way;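 further: potency means the concentration at half of the fitted maximal effect; 0% = wells with enzyme and -100% = buffer wells without enzyme; nearly all actives have a fitted effect of over 50% in size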
# An asterisk follows results filed as active; ? = inconclusive; nt = no result given; ! = a repeat was not active; [ ] = remark or other dose. Unless noted, no stated cut-off is given here; in the data, active means activity change below about -65%; inconclusive means mostly about -30% to -63%; inactive means weaker than that. Unless noted, on the % scale 0 is the no-effect control and ±100 the full control effect.
SMILES,CtBP-E1A inh,Six1-Eya2 blk,L3MBTL1 inh,JMJD2E inh
COC(=O)c1ccccc1NC(=O)c1ccc(-c2ccc(Br)cc2)o1,9,0,nt,3.5µM*
c1ccc2c(c1)nc(N1CCOCC1)c1nnnn12,-4,5,-1%,?
CC(/C=C/c1ccco1)=N/NC(=O)CNc1ccccc1C,-7,1,nt,-4%
CCCC(=O)C1=C(O)C(C(=O)OC)C(C)(C)CC1=NCCc1ccccc1 (stereo not drawn),0,-7,1%,nt
CCN(CC)c1ccc(C(=C2C=CC(=[N+](CC)CC)C=C2)c2ccc(N(CC)CC)cc2)cc1,-90*,-78*,nt,nt
O=c1c(-c2ccccc2)coc2cc(O)cc(O)c12,nt,nt,nt,5%
S=C(Nc1cccnc1)Nc1cccc2cnccc12,8,-4,-8%,14µM*
O=C(COc1cccc2cccnc12)N/N=C/c1ccc(O)cc1,-14,0,-11%,-29%
S=C(NCc1ccccn1)Nc1cccc(Cl)c1,-3,4,0%,9%
COc1ccc(CNC(=S)Nc2cc(C)cc(C)c2)cc1,-6,-7,-3%,8%
Cc1cc(C(=O)N/N=C/c2cccc([N+](=O)[O-])c2)c2ccccc2n1,-6,-9,1%,-6%
Cc1nn(CC(=O)NC(C)C(C)C)c(C)c1S(=O)(=O)N1CCCCC1 (stereo not drawn),-1,9,0%,nt
NC1=NN=C(N2N=C(c3ccccc3)CC2(O)C(F)(F)F)n2ncnc2C1 (stereo not drawn),-70*,?,10%,?
CCOc1ccc(N2CC(C(=O)Nc3cc(S(=O)(=O)N4CCCCC4)ccc3C)CC2=O)cc1 (stereo not drawn),-18,1,-8%,nt
COC(=O)c1ccc(C(NC(=O)OCc2ccccc2)/C(F)=C/[C@@H](C)C(=O)Nc2ccc(OC)cc2)cc1 (stereo partly drawn),nt,nt,nt,-1%
Cc1[nH][nH]c(=O)c1C(c1ccc(-c2cccc(C(=O)O)c2)o1)c1c(C)[nH][nH]c1=O,-15,-5,25µM*,26%
O=C(Sc1cccc2cccnc12)c1ccc(F)cc1,nt,nt,4.5µM*,?
Cc1cc(C)c2cccc(N)c2n1,0,-15,-5%,?
COc1ccccc1N1C(=N)S/C(=C\c2ccc(-c3ccccc3C(=O)O)o2)C1=O,0,?,?,-2%
Cc1cnc(C)c(Nc2nc(C(N)c3ccccc3)cs2)n1 (stereo not drawn),-66*,?,nt,nt
S=C(Nc1ccccc1)Nc1ccccn1,-1,-2,nt,nt
CN(C)CCCNC(=O)c1ccc(-c2cc(O)c3ncccc3c2)cc1,nt,nt,20µM*,nt
COc1cc(/C=N/Nc2nc(Nc3ccccc3)nc(-n3nc(C)cc3C)n2)cc(OC)c1OC,-17,-17,-6%,3%
CCOc1cc(/C=C(\C#N)c2[nH]nc(N)c2C#N)ccc1O,-81*,-67*,nt,?
O=C1c2ccccc2C(=O)c2c1ccc(O)c2O,?,-65*,nt,14µM*
SMILES,CtBP-E1A inh,Six1-Eya2 blk,L3MBTL1 inh,JMJD2E inh
O=C(O)C1Nc2c(Cl)cc(Cl)c(Cl)c2C2C=CCC12 (stereo not drawn),nt,2,nt,nt
COc1ccc(O)c(/C=N/Nc2nc(Nc3ccccc3)nc(-n3nc(C)cc3C)n2)c1,?,?,?,14µM*
COc1ccccc1CNC(=O)CSc1ccc(-c2ccccn2)nn1,nt,-67*,nt,-4%
CC1OC1c1ccc(-c2ccc(C3OC3C)cc2)cc1 (stereo not drawn),-86*,-15,nt,nt
OC1C=C2CCN3Cc4cc5c(cc4C(C1O)C23)OCO5 (stereo not drawn),nt,nt,nt,25µM*
COc1ccc(CCNC(=O)c2ccc(=O)[nH]c2)cc1OC,4,0,nt,nt
CS(=O)(=O)Nc1cccc(NC(=O)c2cccc3c(-c4cccc(C(N)=O)c4)coc23)c1,-72*,?,nt,nt
COC(=O)C(C(C)=O)C(NC(=O)OC(C)(C)C)c1ccccc1 (stereo not drawn),nt,nt,nt,6%
C(=N\Nc1nc(-c2ccccn2)nc2ccccc12)/c1ccccc1,-29,?,-6%,8.9µM*
C=CCN1C=C2C(=O)C(C)(OC(=O)CC)C(=O)C=C2C=C1CCCC (stereo not drawn),4,2,nt,-5%[11.4 µM]
C=CCNC(=O)N1CCc2nc(CCCC)c3c(c2C1)CO[C@@H](C)C3,nt,nt,nt,-5%[11.4 µM]
Nc1nc2c(ncn2C2OC(CO)CC2O)c(=O)[nH]1 (stereo not drawn),nt,nt,nt,6%
O=C(COC(=O)/C=C/c1cccc(Cl)c1)Nc1cccc(S(=O)(=O)NC2=NCCC2)c1,-80*,-15,-5%,nt
O=C(Nc1nc(-c2ccccn2)cs1)c1ccc([N+](=O)[O-])o1,-92*,-73*,13µM*,?
CCOc1ccc(C=NNc2ccc(S(=O)(=O)Nc3ccccc3C(=O)O)cc2[N+](=O)[O-])cc1,?,?,16µM*,nt
O=C(COc1ccc(Cl)cc1)OCc1ccc(Cl)cc1,127,76,nt,nt
CC/C=C\C/C=C\C/C=C\C/C=C\C/C=C\CCCC(=O)O,nt,nt,nt,9%
c1ccc(C2=NNC(c3ccccn3)=NN2)nc1,-80*,-71*,nt,nt
O=C1CC(c2ccc(O)c(O)c2)Oc2cc(O)cc(O)c21 (stereo not drawn),-21,-30,nt,28µM*
CCOc1ccc2nc(NC(=O)CC3Oc4ccccc4NC3=O)sc2c1 (stereo not drawn),nt,0,3%,5%
COc1ccc(CCn2c(N)c(C#N)c3nc4ccccc4nc32)cc1OC,-69*,-65*,20%,?
Cc1ccccc1NC(=S)c1nc2ccccc2[nH]1,-84*,-90*,?,19µM*
Fc1ccc(C2NCCn3cccc32)cc1 (stereo not drawn),-9,-12,-8%,20µM*
O=C(CCC(=O)Nc1cccc(Cl)c1)N/N=C/c1cc([N+](=O)[O-])ccc1O,-2,?,nt,18µM*
O=C(NCc1ccccc1)c1cccc(COc2ccc3c(c2)CCC3)c1,6,0,13%,?
SMILES,CtBP-E1A inh,Six1-Eya2 blk,L3MBTL1 inh,JMJD2E inh
O=c1[nH]c2ccccc2c2nc(-c3cccc(S(=O)(=O)N4CCCC4)c3)nn12,-81*,-85*,nt,-22%
N[C@H](C(=O)N[C@@H]1C(=O)N2C(C(=O)O)=C(Cl)CS[C@@H]12)c1ccccc1,nt,nt,nt,14µM*!
CCc1c(C)nc2c(C#N)c[nH]n2c1=O,-77*,?,5%,?
Cc1ccccc1OS(=O)(=O)c1cn(C)c(=O)n(C)c1=O,5,2,8%,6%
N#C/C(=C/c1ccc(N2CCCCC2)o1)C(=O)Nc1ccc2ccccc2c1,nt,8,-12%,25µM*
Oc1ccc(-c2csc(Nc3ncccn3)n2)cc1O,?,-14,-1%,28µM*
CCOC(=O)c1cnc(Nc2nc3ccccc3o2)nc1CN1CCN(C)CC1,-85*,-87*,-26%,-24%
O=C(O)c1ccc2cccnc2n1,-5,-16,nt,22µM*
CCC1C/C(=C\c2cc(OC)c(OC)cc2OC)C(=O)/C(=C/c2cc(OC)c(OC)cc2OC)C1 (stereo not drawn),-27,?,nt,nt
CC(C)(C)NC(=O)C(c1ccc(I)cc1)N(CCN1CCOCC1)C(=O)CCCNC(=O)c1ccccc1 (stereo not drawn),nt,nt,nt,4%

# Screening data (PubChem BioAssay)
